# Results reported in PubChem BioAssay (NCATS).
# Inconclusive results are not listed. A call without a number means that no potency is given here. Active and inactive are the calls of the source. Calls follow the shape of the dose curve; as a rule, active = well fitted cell-killing curve with a large enough effect; inconclusive = small, poorly fitted or top-dose-only effect, or effect the other way; inactive = no such curve, though single readings can be large or run the other way.
# Test: Quantitative High-Throughput drug screen in 47 multiple myeloma cell lines against the NCATS MIPE library collection: Karpas25_ECACC cell viability assay (AID 1918968; also: nearly all actives have a fitted effect of over 35% in size)
# Conditions: Karpas25 myeloma viability, CellTiter-Glo ATP, 48 h; series mostly up to 45.8 µM
# From the text: PI: Beverly A. Mock Ph.D.
# Laboratory of Cancer Biology and Genetics,
# Center for Cancer Research, National Cancer Institute,
# National Institute of Health, Bethesda, Maryland
# Drug resistance and disease progression are common in multiple myeloma (MM) patients, underscoring the need for new therapeutic combinations. […] We hypothesized that effective combinations would reduce MYC expression and enhance p16 activity. […] These preclinical data identify potentially useful drug combinations for evaluation in drug-resistant MM and reveal potential mechanisms of combined drug sensitivity.
# Described herein is the primary MIPE qHTS used to cherrypick compounds. Validated compounds were then further tested for potential synergistic activiy.
# [1] Peat TJ, Gaikwad SM, Dubois W, Gyabaah-Kessie N, Zhang S, Gorjifard S, Phyo Z, Andres M, Hughitt VK, Simpson RM, Miller MA, Girvin AT, Taylor A, Williams D, D'Antonio N, Zhang Y, Rajagopalan A, Flietner E, Wilson K, Zhang X, Shinn P, Klumpp-Thomas C, McKnight C, Itkin Z, Chen L, Kazandijian D, Zhang J, Michalowski AM, Simmons JK, Keats J, Thomas CJ, Mock BA. Drug combinations identified by high-throughput screening promote cell cycle transition and upregulate Smad pathways in myeloma. Cancer Lett. 2023 Aug 1;568:216284. doi: 10.1016/j.canlet.2023.216284. Epub 2023 Jun 24. PMID: 37356470; PMCID: PMC10408729.
# SEQUENCE No. (e.g., 1, 2, 3, etc.); […] (e.g., Cells, Incubation, Reagent, etc.); VALUE and DESCRIPTION.
# 1; Cells; 5 uL; white, solid bottom 1536-well Greiner assay plate.
# 2; Compounds; 23 nL; Kalypsis pin tool (Wako USA) equipped with a 1536-well pin head to transfer to the assay plates.
# 3; Incubation; 48 hours; 37C incubation.
# 4; Reagent;5uL; CellTiter Glo (Promega).
# 5; Detector; 425V; Luminescence; Viewlux PerkinElmer.
# NOTES (numbers refer to Sequence numbers above)
# 1. The cell-based screening methods employed in this study were like those previously published. Briefly, the corresponding myeloma cell lines were screened in 1,536-well plates with 500 cells, 5-uL per well for inhibition of cell viability (assessed by measuring ATP levels with CellTiterGlo).
# 2. NCATS MIPE 4.0 library of approved and investigational drugs were added using the Kalypsis pin tool. Wells treated with DMSO only for 100% viability and media only wells for 0% viability were used as controls.
# 3. The assay plates were covered and incubated for 48 hours in a 37C, 5% CO2 incubator with controlled humidity.
# 4. After 48 hours, CellTilter-GloTM luminescent substrate mix (Promega) reagent was added to the assay plate and plates we incubated for 5 min at room temperature.
# 5. Signal was measured as median relative luminescence units on a ViewLux (PerkinElmer) multiplate reader.
# [1] Heske CM, Davis MI, Baumgart JT, Wilson K, Gormally MV, Chen L, Zhang X, Ceribelli M, Duveau DY, Guha R, Ferrer M, Arnaldez FI, Ji J, Tran HL, Zhang Y, Mendoza A, Helman LJ, Thomas CJ. Matrix Screen Identifies Synergistic Combination of PARP Inhibitors and Nicotinamide Phosphoribosyltransferase (NAMPT) Inhibitors in Ewing Sarcoma. Clin Cancer Res. 2017 Dec 1;23(23):7301-7311. doi: 10.1158/1078-0432.CCR-17-1121. Epub 2017 Sep 12. PMID: 28899971; PMCID: PMC6636827.
# Potency is read from the fitted curve at half-maximal effect.
row,Compound,Potency
1,CCCN[C@H]1CCc2nc(N)sc2C1,2.09 µM (active)
2,Oc1c(Cl)cc(Cl)c2cccnc12,9.35 µM (active)
3,CCCCc1oc2ccc(NS(C)(=O)=O)cc2c1C(=O)c1ccc(OCCCN(CCCC)CCCC)cc1,16.6 µM (active)
4,Cn1c(=O)c2c(ncn2CC(O)CO)n(C)c1=O (stereo not given),inactive
5,COc1cc2nc(N3CCCN(C)CC3)nc(NC3CCN(Cc4ccccc4)CC3)c2cc1OC,5.26 µM (active)
6,CCOC(=O)[C@H](CCc1ccccc1)N[C@H]1CCc2ccccc2N(CC(=O)O)C1=O,20.9 µM (active)
7,Nc1nc(=S)c2[nH]cnc2[nH]1,1.48 µM (active)
8,N[C@@H](Cc1ccc(O)c(O)c1)C(=O)O,inactive
9,CC(C)(C)C(=O)OCOP(=O)(COCCn1cnc2c(N)ncnc21)OCOC(=O)C(C)(C)C,1.66 µM (active)
10,COc1cc2c(Nc3ccc(Br)cc3F)ncnc2cc1OCC1CCN(C)CC1,8.33 µM (active)
11,O=C(O)c1cc(=O)[nH]c(=O)[nH]1,inactive
12,COc1c(N2CCNC(C)C2)c(F)cc2c(=O)c(C(=O)O)cn(C3CC3)c12 (stereo not given),inactive
13,C[C@@H]1CN(c2c(F)c(N)c3c(=O)c(C(=O)O)cn(C4CC4)c3c2F)C[C@H](C)N1,inactive
14,CCOC(=O)[C@H](CCc1ccccc1)N[C@H]1CS[C@H](c2cccs2)CN(CC(=O)O)C1=O,5.9 µM (active)
15,CC(N)C12CC3CC(CC(C3)C1)C2 (stereo not given),inactive
16,N=C(N)c1ccc(OCCCCCOc2ccc(C(=N)N)cc2)cc1,2.96 µM (active)
17,C[C@@H](NCCCc1cccc(C(F)(F)F)c1)c1cccc2ccccc12,inactive
18,COc1ccc2c(c1)c(CC(=O)OCC(=O)O)c(C)n2C(=O)c1ccc(Cl)cc1,inactive
19,COc1ccc(-c2ccc3cc(C(=O)O)ccc3c2)cc1C12CC3CC(CC(C3)C1)C2,inactive
20,CCN1CCCC1CNC(=O)c1cc(S(N)(=O)=O)ccc1OC (stereo not given),2.09 µM (active)

row,Compound,Potency
1,CC(C(=O)O)c1ccc2c(c1)CC(=O)c1ccccc1S2 (stereo not given),18.7 µM (active)
2,CCOc1cc(N)c(Cl)cc1C(=O)NCC1CN(Cc2ccc(F)cc2)CCO1 (stereo not given),inactive
3,O=C(O)CSCC(=O)NC1CCSC1=O (stereo not given),inactive
4,CC(C)OC(=O)C(C(=O)OC(C)C)=C1SC=CS1,inactive
5,CCn1cc(C(=O)O)c(=O)c2cc(F)c(N3CCNCC3)cc21,inactive
6,NC(=O)c1cccc(N)c1,inactive
7,CS(=O)(=O)c1ccc([C@@H](O)[C@@H](CO)NC(=O)C(Cl)Cl)cc1,16.6 µM (active)
8,Cc1nnc(NS(=O)(=O)c2ccc(N)cc2)s1,8.33 µM (active)
9,CCCc1nc(C)c2c(=O)[nH]c(-c3cc(S(=O)(=O)N4CCN(CC)CC4)ccc3OCC)nn12,5.26 µM (active)
10,O=C(N[C@H](CO)[C@H](O)c1ccc([N+](=O)[O-])cc1)C(Cl)Cl,inactive
11,NC(=O)N1c2ccccc2CC(=O)c2ccccc21,inactive
12,O=C(NCC1CN(c2ccc(N3CCOCC3=O)cc2)C(=O)O1)c1ccc(Cl)s1 (stereo not given),16.6 µM (active)
13,COC(c1ccccc1)(c1ccccc1)[C@H](Oc1nc(C)cc(C)n1)C(=O)O,inactive
14,CC(C)Cn1cnc2c(N)nc3ccccc3c21,inactive
15,CCOCC(O)COc1ccc(NC(=O)CC[S+](C)C)cc1 (stereo not given),inactive
16,CCc1cc(C(N)=S)ccn1,inactive
17,CC1=CC(=O)c2ccccc2C1=O,9.35 µM (active)
18,Nc1[nH]c(=O)ncc1F,inactive
19,CN(CCOc1ccc(CC2SC(=O)NC2=O)cc1)c1ccccn1 (stereo not given),inactive
20,OC(Cn1cncn1)(Cn1cncn1)c1ccc(F)cc1F,inactive
